Here are results for six molecules from PubChem BioAssay (EPA / NIEHS).

Inconclusive results are not listed. Activity calls are given as the source filed them. How the source made its calls, unless noted: active means hit-call score of the fitted dose curve at least 0.9, where 1 is the maximum; inactive means score below 0.9.

Assay [1] addresses human Vitamin D Receptor (VDR), VDR (gene 7421) (UniProt P11473). The assay can be described thus: ATG_VDR_TRANS: Attagene TRANS-FACTORIAL HepG2 Assay for human Vitamin D Receptor (VDR) (AID 2283022; active means hit-call score of the fitted dose curve at least 0.9, where 1 is the maximum). In short, it runs like this: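 Steps: transfect HepG2 with GAL4-UAS-driven reporter constructs; dose compounds 24 h; isolate RNA, reverse-transcribe, PCR-amplify with 6-FAM-labelled primer extension and HpaI digestion; quantify fragments by capillary electrophoresis relative to DMSO.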

Assay [2] in a line: BSK_3C_SRB: Viability Assessment in the BioMAP Diversity Plus: 3C Assay (AID 2283023).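 Further: fitted both ways against DMSO so a hit may be signal rise or drop.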 Particulars: primary human endothelial cells (HUVEC). The method, boiled down: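 Absorbance at 560 nm of sulforhodamine B-stained (0.1%) total protein served as a cytotoxicity readout in human umbilical vein endothelial cells, 24 h after chemical treatment. Signal was fitted bidirectionally relative to DMSO.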

Read-out in assay [3]: Matrix Metallopeptidase 1 (MMP1), MMP1 (gene 4312)
The assay can be described thus: BSK_BE3C_MMP1: BioMAP Diversity Plus: BE3C Assay for Matrix Metallopeptidase 1 (MMP1) Biomarker Activity (AID 2283024). Particulars: primary human bronchial epithelial cells; actives raise or lower the signal. In short, it runs like this:
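ELISA measurement of MMP-1 after 24 h compound exposure of primary human bronchial epithelial cells. Changes in either direction fitted relative to DMSO; parallel SRB staining checked overt cytotoxicity.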

Assay [4] is described as follows: BSK_3C_Vis: BioMAP Diversity Plus: 3C Assay for Morphology Visualization (AID 2283025).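 Further: fitted both ways so gain or loss versus DMSO counts.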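 On AC50: light microscopy image of cell morphology used as background control.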 Particulars: primary human endothelial cells (HUVEC). In short, it runs like this: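 Light-microscopy visualization of HUVEC cultures at 24 h post-treatment, with DMSO as baseline for bidirectional fitting.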
Read-out in assay [5]: Pselectin, SELP (gene 6403)
The assay can be described thus: BSK_4H_Pselectin: BioMAP Diversity Plus: 4H Assay for Pselectin Biomarker Activity (AID 2283026). Particulars: primary human endothelial cells (HUVEC); actives raise or lower the signal. The method, boiled down: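 ELISA of surface P-selectin on HUVEC, 24 h after dosing, with parallel SRB staining (0.1% after 10% TCA fixation, 560 nm) for overt cytotoxicity. Activity fitted in both directions relative to DMSO.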

The nature of assay [6]: BSK_4H_SRB: Viability Assessment in the BioMAP Diversity Plus: 4H Assay (AID 2283027).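 Further: cells exposed to compound for 24 h before staining.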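 On AC50: curves fitted both ways versus DMSO so AC50 may be loss or gain.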 Particulars: primary human endothelial cells (HUVEC). In short, it runs like this: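 Cytotoxicity readout: sulforhodamine B (0.1%) staining of total protein after 10% TCA fixation, measured at 560 nm in human umbilical vein endothelium at 24 h. DMSO set the baseline; fitting was bidirectional.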

Assay [7] is described as follows: BSK_BE3C_SRB: Viability Assessment in the BioMAP Diversity Plus: BE3C Assay (AID 2283028).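 On AC50: fitted both ways so AC50 may mark signal gain or loss versus DMSO.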 Particulars: primary human bronchial epithelial cells. In short, it runs like this: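 Cells (human bronchial epithelial, primary) are treated with chemicals, and after 24 h the parallel cultures are fixed in 10% TCA. These are then stained with 0.1% SRB and read at 560 nm. Gain or loss of signal is fitted relative to DMSO.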

Read-out in assay [8]: Thrombomodulin, THBD (gene 7056)
Description: BSK_3C_Thrombomodulin: BioMAP Diversity Plus: 3C Assay for Thrombomodulin Biomarker Activity (AID 2283029). Particulars: primary human endothelial cells (HUVEC); actives raise or lower the signal. The method, boiled down: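 ELISA measurement of thrombomodulin on HUVEC surface 24 h after chemical dosing; activity fitted in both directions relative to DMSO vehicle.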

Read-out in assay [9]: Urokinase-type plasminogen activator receptor (uPAR), PLAUR (gene 5329)
Description: BSK_4H_uPAR: BioMAP Diversity Plus: 4H Assay for Urokinase-type plasminogen activator receptor (uPAR) Biomarker Activity (AID 2283030). Particulars: primary human endothelial cells (HUVEC); actives raise or lower the signal. In short, it runs like this: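 Cell-surface uPAR ELISA signal, measured 24 h after dosing human umbilical vein endothelial cells, was analyzed with bidirectional fitting relative to DMSO. Parallel SRB staining of total protein tracked overt cytotoxicity.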

Read-out in assay [10]: Vascular endothelial growth factor receptor 2 (Homo sapiens) (UniProt P35968)
Description: BSK_4H_VEGFRII: BioMAP Diversity Plus: 4H Assay for Vascular endothelial growth factor receptor 2 (VEGFR2) Biomarker Activity (AID 2283031). Particulars: primary human endothelial cells (HUVEC); actives raise or lower the signal. In short, it runs like this: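 ELISA read-out of VEGFRII in primary human umbilical vein endothelium, taken 24 h after chemical treatment. Responses are expressed relative to DMSO, with bidirectional fitting.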

Read-out in assay [11]: Vascular cell adhesion molecule 1 (VCAM1), VCAM1 (gene 7412)
The assay can be described thus: BSK_4H_VCAM1: BioMAP Diversity Plus: 4H Assay for Vascular cell adhesion molecule 1 (VCAM1) Biomarker Activity (AID 2283033).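 On outcome: cell-surface VCAM-1 protein measured by ELISA.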 Particulars: primary human endothelial cells (HUVEC); actives raise or lower the signal. In short, it runs like this: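 VCAM-1 ELISA read 24 h after chemical dosing of HUVEC in the BioMAP 4H system, with gain or loss of signal fitted relative to DMSO. Parallel SRB staining (560 nm) checked overt cytotoxicity.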

Read-out in assay [12]: Interferon-gamma inducible Protein 10 (IP10), CXCL10 (gene 3627)
The assay can be described thus: BSK_BE3C_IP10: BioMAP Diversity Plus: BE3C Assay for Interferon-gamma inducible Protein 10 (IP10) Biomarker Activity (AID 2283034). Particulars: primary human bronchial epithelial cells; actives raise or lower the signal. In short, it runs like this: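 IP-10 quantified by ELISA in human primary bronchial epithelial cell cultures at 24 hours post-dosing. Gain or loss of signal fitted relative to DMSO; parallel SRB staining assessed overt cytotoxicity.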

Read-out in assay [13]: Monokine induced gamma interferon (MIG), CXCL9 (gene 4283)
The assay can be described thus: BSK_BE3C_MIG: BioMAP Diversity Plus: BE3C Assay for Monokine induced gamma interferon (MIG) Biomarker Activity (AID 2283035). Particulars: primary human bronchial epithelial cells; actives raise or lower the signal. In short, it runs like this:
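hu bronchial epithelial 1° cells, 24 h cpd; MIG by ELISA; bidirectional fit, DMSO = baseline.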

Read-out in assay [14]: Transforming growth factor beta 1 (TGFb1), TGFB1 (gene 7040)
Description: BSK_BE3C_TGFb1: BioMAP Diversity Plus: BE3C Assay for Transforming growth factor beta 1 (TGFb1) Biomarker Activity (AID 2283036;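 on outcome: TGF-b1 protein level measured by ELISA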). Particulars: primary human bronchial epithelial cells; actives raise or lower the signal. The method, boiled down: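 ELISA readout of TGF-b1 from human lung bronchial epithelial primary cells, taken 24 h post-treatment. Gain or loss of signal fitted relative to DMSO baseline, with parallel SRB staining for overt cytotoxicity.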

Read-out in assay [15]: Plasminogen activator inhibitor-1 (PAI1), SERPINE1 (gene 5054)
The assay can be described thus: BSK_BE3C_PAI1: BioMAP Diversity Plus: BE3C Assay for Plasminogen activator inhibitor-1 (PAI1) Biomarker Activity (AID 2283037). Particulars: primary human bronchial epithelial cells; actives raise or lower the signal. In short, it runs like this:
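PAI-1 was measured by ELISA in human primary bronchial epithelial cultures 24 h after chemical dosing, with cytotoxicity checked by SRB total-protein staining in parallel cultures. Activity was fitted in both directions relative to DMSO.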

Read-out in assay [16]: urokinase plasminogen activator (uPA), PLAU (gene 5328)
The assay can be described thus: BSK_BE3C_uPA: BioMAP Diversity Plus: BE3C Assay for urokinase plasminogen activator (uPA) Biomarker Activity (AID 2283038).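 On outcome: uPA protein level quantified by ELISA in cell cultures; uPA read one day after compound addition.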 Particulars: primary human bronchial epithelial cells; actives raise or lower the signal. In short, it runs like this:
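Bronchial epithelial cells (human, primary); chemical 24 h; uPA by ELISA; bidirectional fit vs DMSO. SRB (0.1%, after 10% TCA fixation, 560 nm) in parallel cultures for cytotoxicity.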

Read-out in assay [17]: Urokinase-type plasminogen activator receptor (uPAR), PLAUR (gene 5329)
The assay can be described thus: BSK_BE3C_uPAR: BioMAP Diversity Plus: BE3C Assay for Urokinase-type plasminogen activator receptor (uPAR) Biomarker Activity (AID 2283039).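 On outcome: cells exposed to compound for one day before measurement.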 Particulars: primary human bronchial epithelial cells; actives raise or lower the signal. The method, boiled down: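 uPAR levels were measured by ELISA after 24 h compound treatment of primary human bronchial epithelial cells, fitted in both directions relative to DMSO. Parallel SRB staining served as the cytotoxicity read-out.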

Read-out in assay [18]: Interleukin-6 (IL6), IL6 (gene 3569)
Description: BSK_CASM3C_IL6: BioMAP Diversity Plus: CASM3C Assay for Interleukin-6 (IL6) Biomarker Activity for (AID 2283040). Particulars: primary human coronary artery smooth muscle cells; actives raise or lower the signal.

Read-out in assay [19]: Tissue plasminogen activator (tPA), PLAT (gene 5327)
The assay can be described thus: BSK_BE3C_tPA: BioMAP Diversity Plus: BE3C Assay for Tissue plasminogen activator (tPA) Biomarker Activity (AID 2283041).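 Further: tPA level quantified by ELISA one day after compound addition.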 Particulars: primary human bronchial epithelial cells; actives raise or lower the signal. The method, boiled down: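 tPA measured by ELISA 24 h after dosing human primary bronchial epithelial cells (BE3C system). Changes in either direction were fitted against DMSO. Parallel cultures were stained with SRB to flag overt cytotoxicity.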

Read-out in assay [20]: Human Leukocyte Antigen - DR isotype (HLADR), HLA-DRA (gene 3122)
The assay can be described thus: BSK_BE3C_HLADR: BioMAP Diversity Plus: BE3C Assay for Human Leukocyte Antigen - DR isotype (HLADR) Biomarker Activity (AID 2283032). Particulars: primary human bronchial epithelial cells; actives raise or lower the signal. The method, boiled down: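 Cell-surface HLA-DR ELISA readout at 24 h after dosing in the BE3C primary human lung bronchial epithelial system; gain or loss of signal against DMSO, with parallel sulforhodamine B staining of total protein for overt cytotoxicity.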

Sequence of human Vitamin D Receptor (VDR), VDR (gene 7421) (P11473 whole entry, looked up, the tested form may be a part): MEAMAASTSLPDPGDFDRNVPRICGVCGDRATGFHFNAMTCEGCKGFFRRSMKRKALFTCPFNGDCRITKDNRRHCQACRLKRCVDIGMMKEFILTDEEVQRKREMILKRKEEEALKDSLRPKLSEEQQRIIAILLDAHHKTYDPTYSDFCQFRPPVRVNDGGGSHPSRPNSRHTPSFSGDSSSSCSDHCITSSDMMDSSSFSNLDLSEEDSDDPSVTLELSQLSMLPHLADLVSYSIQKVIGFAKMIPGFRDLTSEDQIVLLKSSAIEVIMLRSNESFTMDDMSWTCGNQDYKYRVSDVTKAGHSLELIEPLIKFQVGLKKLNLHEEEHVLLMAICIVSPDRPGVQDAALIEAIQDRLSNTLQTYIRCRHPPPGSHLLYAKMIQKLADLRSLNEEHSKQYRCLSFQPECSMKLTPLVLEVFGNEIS

With `c1ccc2ccccc2c1`, the outcome in assay [1], in assay [2], in [3], in assay [4], in assay [5] and in [6] was inactive. Further, the outcome in [7], in assay [8], in [9], in assay [10], in assay [11] and in assay [12] was inactive. Besides, the result in assay [13], in assay [14], in assay [15], in [16], in assay [17] and in [18] was inactive. For the same molecule, the outcome in assay [19] was inactive.

With `CN(C)C(=O)C1(N2CCCCC2)CCN(CC[C@@]2(c3ccc(Cl)c(Cl)c3)CN(C(=O)c3ccccc3)CCO2)CC1`, the molecule was called inactive in assay [1], in assay [8] and in assay [10]. Moreover, the concentration at half-maximal activity (AC50) in [2] was 7.1 µM (active); in assay [3], 29.1 µM (active); in assay [4], 12.5 µM (active); in [5], 15.6 µM (active); in assay [6], 18.9 µM (active); in assay [7] it was 26.6 µM (active). Besides, the AC50 in assay [9] was 12.3 µM (active); in assay [20] it was 14.4 µM (active); in [11], 30.8 µM (active); in [12], 16.4 µM (active); in assay [13], 31.2 µM (active); in assay [14] it was 32.3 µM (active). Besides, the AC50 in [15] was 24.4 µM (active); in assay [16], 17.7 µM (active); in [17] it was 12 µM (active); in assay [18] it was 31.2 µM (active).

For the molecule `CCCCCCCCCCCO`, the results for the AC50 in assay [1], in [2] and in assay [11] were 159 µM (active), 31.3 µM (active) and 20 µM (active), respectively. In addition, the result in [3], in assay [4], in assay [5], in assay [6], in assay [7] and in [8] was inactive. Further, the result in assay [9], in assay [10], in [12], in assay [13], in assay [14] and in assay [15] was inactive. Also, the result in assay [16], in assay [17], in assay [18] and in assay [19] was inactive.

`CCCCCCCC[Si](OCC)(OCC)OCC`: the call in [1], in [3], in assay [4], in assay [5], in [7] and in [10] was inactive. Moreover, the outcome in [20], in [13], in assay [14], in [15], in assay [16] and in assay [18] was inactive. Besides, the result in assay [19] was inactive. Besides, the concentration at half-maximal activity (AC50) is 31.4 µM (active) in [2]; 32.8 µM (active) in assay [6]; 21 µM (active) in assay [8]; 33.2 µM (active) in assay [9]; 21.6 µM (active) in assay [11]; 26.3 µM (active) in assay [12].

`CO[C@H]1/C=C/O[C@@]2(C)Oc3c(C)c(O)c4c(O)c(c(/C=N/N5CCN(C)CC5)c(O)c4c3C2=O)NC(=O)/C(C)=C\C=C\[C@H](C)[C@H](O)[C@@H](C)[C@@H](O)[C@@H](C)[C@H](OC(C)=O)[C@@H]1C`: the result in assay [1], in assay [2], in assay [3], in assay [4], in [5] and in assay [6] was inactive. Besides, the result in assay [7], in [8], in [9], in assay [10], in assay [11] and in [12] was inactive. The result in [13], in assay [14], in assay [15], in assay [16], in assay [17] and in [18] was inactive.

With `Cc1cccc2ccccc12`, the result in assay [1], in assay [2], in [3], in [4], in assay [5] and in [6] was inactive. Also, the result in assay [7], in [8], in [9], in assay [10], in assay [20] and in [11] was inactive. For the same molecule, the result in assay [12], in assay [13], in assay [14], in [15], in assay [16] and in [17] was inactive. Further, the result in assay [18] was inactive.
